Experiment [1] can be described thus: NCI Yeast Anticancer Drug Screen. Data for the rad50 strain (AID 155).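 Note: 0% = growth of vehicle-only cultures of the same strain.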 Particulars: S. cerevisiae rad50 strain growth inhibition; at 50.0 µM; active compounds read high. The essentials: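 Cells are treated with compound, grown, and their growth is then scored against vehicle-only cultures of the same repair-deficient yeast strain.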
The nature of experiment [2]: NCI Yeast Anticancer Drug Screen. Data for the mec2-1 strain (AID 157). Particulars: S. cerevisiae mec2-1 strain, at 50.0 µM, active compounds read high. The essentials: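 Growth inhibition is read against vehicle-treated controls after compound exposure of the mec2-1 yeast strain, which is defective in DNA damage repair or cell cycle control.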
A short description of experiment [3]: NCI Yeast Anticancer Drug Screen. Data for the sgs1 mgt1 strain (AID 161).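 Note: 0% = growth of cultures given vehicle only.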 Particulars: S. cerevisiae sgs1 mgt1 strain, at 50.0 µM, active compounds read high. The essentials:
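Compounds are added to genetically altered yeast, and growth is compared with cultures given vehicle alone to give percent inhibition.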

A short description of experiment [4]: NCI Yeast Anticancer Drug Screen. Data for the cln2 rad14 strain (AID 165).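 Note: 0% = growth equal to vehicle treated cultures.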 Particulars: S. cerevisiae cln2 rad14 strain, at 50.0 µM, active compounds read high. The essentials: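 Growth inhibition, relative to vehicle-treated controls, is the read-out. The test organism is a yeast strain with defined genetic alterations, cln2 rad14.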
Experiment [5] can be described thus: NCI Yeast Anticancer Drug Screen. Data for the bub3 strain (AID 167). Particulars: S. cerevisiae bub3 mutant strain, at 50.0 µM, active compounds read high. In a few lines:
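Part of a panel of yeast mutants defective in DNA damage repair or cell cycle regulation. Each strain is grown with compound, and inhibition is calculated relative to solvent-treated cultures.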

The nature of experiment [6]: NCI Yeast Anticancer Drug Screen. Data for the mlh1 rad18 strain (AID 175). Particulars: S. cerevisiae mlh1 rad18 strain growth inhibition; at 50.0 µM; active compounds read high. In a few lines: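 Cells of a genetically altered yeast strain, deficient in DNA damage repair, were treated with compound. Their growth was then compared with that of vehicle-treated cultures to give inhibition.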

This is part of a sample that, as a whole, favours compounds with a hit. Of some 79,000 tested, about 15% had one in any assay. Values without a mark were called inactive. The source made the active and inactive calls. Cut-off read from the data, not from the text of the source: active = growth inhibition above about 70%; inactive = the rest.

In the case of `CCCCC(=O)CCCCCCCCC(=O)CCCC`, the growth inhibition in experiment [1] was 0.7%; in experiment [2] it was -8.65%; in experiment [3], -19.8%; in experiment [4], -31.2%; in experiment [5], -4%; in experiment [6] it was -19.8%.

With `CCCCCCCC/C=C\CCCCCCCC(=O)NCCN(CC)CC`, the growth inhibition in experiment [1] was 98.7% (active); in experiment [2], 99.3% (active); in experiment [3] it was 99.3% (active); in experiment [4], 96.8% (active); in experiment [5], 98.7% (active); in experiment [6], 98.8% (active).

Take `O=C1C=CC(CCCCCn2ccc(=O)[nH]c2=O)C(=O)N1` (stereo unspecified): the growth inhibition in experiment [1] was -8.25%; in experiment [2] it was 3.15%; in experiment [3], 14.7%; in experiment [4], 13.8%; in experiment [5], -6.6%; in experiment [6], -0.25%.

Take `O=C1CCCC2OC2[C@H]2CCCCCC[C@@H]12` (stereo partly specified): the growth inhibition in experiment [1] is 2.5%; in experiment [2], 0.9%; in experiment [3], 4.8%; in experiment [4], 3.15%; in experiment [5], -2.35%; in experiment [6], 7.85%.

As to `C/C(=N\NC(=O)c1ccncc1)c1ccccc1Cl`, the growth inhibition in experiment [1] is -23.3%; in experiment [2], -23.9%; in experiment [3], -16.1%; in experiment [4], -13.3%; in experiment [5], -75.8%; in experiment [6] it was -17.4%.

Regarding `Oc1cccc(O)c1`, the growth inhibition in experiment [1] is 0.8%; in experiment [2] it was -1%; in experiment [3], -1.1%; in experiment [4], -12.2%; in experiment [5], 1.75%; in experiment [6], 33.1%.

For `CC(C)(CO)[C@@H](O)C(=O)NCCC(=O)O`, the growth inhibition in experiment [1] is -27.5%; in experiment [2], -45.9%; in experiment [3], -10.2%; in experiment [4], 15.4%; in experiment [5] it was -27%; in experiment [6], -23.9%.

With `NNC(=O)CCSCCC(=O)NN`, the growth inhibition in experiment [1] was 7.85%; in experiment [2], -17.2%; in experiment [3], 3.4%; in experiment [4], -28.9%; in experiment [5], -5.95%; in experiment [6] it was -0.75%.

Take `O=c1c2cccnc2cc(-c2ccccc2)n1CCO`: the growth inhibition in experiment [1] is -27.5%; in experiment [2], -12.3%; in experiment [3] it was -16.2%; in experiment [4], 4.55%; in experiment [5], 3.3%; in experiment [6], -4.15%.

Turning to `CCCCCCCCCCCC[N+](C)(C)Cc1cc(=O)c(O)co1`, the growth inhibition in experiment [1] is 71.7% (active); in experiment [2], 43.6%; in experiment [3], 74.1% (active); in experiment [4] it was 78.8% (active); in experiment [5], 65%; in experiment [6], 27.2%.

Take `CCN(CC)CCC1CCCCN1CC(=O)N1c2cc(Cl)ccc2NC(=O)CC1C` (stereo unspecified): the growth inhibition in experiment [1] was 24.9%; in experiment [2], 0.8%; in experiment [3], 15.1%; in experiment [4], -6.45%; in experiment [5], 1.3%; in experiment [6], 20.6%.

For `CC(C)C(=O)OC1c2cc(OCCN(C)C)ccc2CC1C` (stereo unspecified), the growth inhibition in experiment [1] is -11%; in experiment [2] it was -6.75%; in experiment [3], -8.3%; in experiment [4], -27.9%; in experiment [5] it was -5.95%; in experiment [6], -33.9%.

`CCOC(=O)C(CNCc1ccccc1)C1CCCCC1` (stereo unspecified): the growth inhibition is 8.65% in experiment [1]; 1.65% in experiment [2]; 18.2% in experiment [3]; -0.7% in experiment [4]; 5.85% in experiment [5]; 16.1% in experiment [6].

Regarding `Cc1c(C(=O)O)n2cnnc2c2ccccc12`, the growth inhibition is 22.8% in experiment [1]; 4% in experiment [2]; -38.1% in experiment [3]; 11.9% in experiment [4]; -15.8% in experiment [5]; 1.5% in experiment [6].

As for `COc1ccc(/C=N/N2CCN(/N=C/c3ccc(OC)c(OC)c3)CC2)cc1OC`, the growth inhibition in experiment [1] was 22.9%; in experiment [2], 0.65%; in experiment [3] it was 3.25%; in experiment [4] it was 19.1%; in experiment [5], -1.75%; in experiment [6] it was 1.15%.

Take `O=C(O)Cc1ccc2c(c1)C(=O)C(=O)N2`: the growth inhibition in experiment [1] is 18.6%; in experiment [2], 18.6%; in experiment [3], 7.05%; in experiment [4], -8.75%; in experiment [5] it was -18.7%; in experiment [6] it was 15.1%.

`CC(=N\N=C\c1ccccn1)/C(C)=N/N=C(C)/C(C)=N/N=C/c1ccccn1`: the growth inhibition in experiment [1] was 29.1%; in experiment [2] it was 17.9%; in experiment [3], 7.9%; in experiment [4], 11.4%; in experiment [5], 1.95%; in experiment [6] it was -23.1%.

With `CCOC(=O)C(Cc1ccc([N+](=O)[O-])cc1)NC(=O)CC1c2ccccc2-c2ccccc21` (stereo unspecified), the growth inhibition in experiment [1] was -10.1%; in experiment [2], 1.05%; in experiment [3], 3.4%; in experiment [4], -35%; in experiment [5], -9.9%; in experiment [6], -8.95%.

Regarding `[N-]=[N+]=NC[C@H]1OCO[C@H](CN=[N+]=[N-])[C@H]2OCCOCCOc3ccccc3OCCOCCO[C@@H]21`, the growth inhibition was -13.2% in experiment [1]; -9.65% in experiment [2]; -11.6% in experiment [3]; -15.6% in experiment [4]; -30.9% in experiment [5]; -18.1% in experiment [6].

On to `Cc1cc(Cc2ccc(N)c(C)c2)ccc1N`, for which the growth inhibition in experiment [1] is 3.4%; in experiment [2], 0.9%; in experiment [3], -12.8%; in experiment [4], -52.9%; in experiment [5], -19%; in experiment [6] it was -2.45%.

On to `Cc1ccc(S(=O)(=O)NC(=O)C2(Br)S(=O)(=O)OCCOS2(=O)=O)cc1`, for which the growth inhibition in experiment [1] was 1.25%; in experiment [2], -28.4%; in experiment [3] it was 6.1%; in experiment [4] it was -54.9%; in experiment [5], 24.6%; in experiment [6], 12%.

The record behind these values is PubChem BioAssay (NCI).
